Among the data in PubChem BioAssay are composite z-score and z-score values, retold here.

Activity calls are given as the source filed them.

Experiment [1] has as its system PRMT1 (protein arginine N-methyltransferase 1). Briefly: PRMT1 binders on small-molecule microarrays, primary screen, biochemical, small-molecule microarray, 635 nm fluorescence (AID 1088).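 Further: binding of Prmt1 protein to compounds spotted on small-molecule microarray slides.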 The note with it: small-molecule microarray binding, higher = more signal.
Experiment [2] can be described thus: yeast growth modulation, basal conditions, primary screen, YJM789 clinical isolate, OD600, 24 h (AID 1089).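 Further: growth of clinical yeast isolate S. cerevisiae YJM 789 seeded 1000 cells per well; test concentration not given here.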 To be noted: S. cerevisiae YJM789 growth, higher = more signal, called active from +8 up or from −8 down.
A short description of experiment [3]: fission yeast growth modulation, primary screen, strain 972, OD600, 24 h, no modulator (AID 1090).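 Further: basal condition with compound alone and no growth modifier present; test concentration not given here.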 To be noted: S. pombe 972 growth, higher = more signal, called active from +8 up or from −8 down.
Experiment [4] is described as follows: S. cerevisiae growth modulation with rapamycin, primary screen, strain BY4716, OD600, 96 h (AID 1091). Further: test concentration not given here. The note with it: higher = more signal, called active from +8 up or from −8 down.
In experiment [5] the target is Torsin-1A-interacting protein 2 (Homo sapiens) (UniProt Q8NFQ8). Briefly: LULL1 binders on small-molecule microarray, primary screen, cell lysate, human LULL1 lysate, 635/667 nm fluorescence (AID 1092).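 Further: probe is lysate of COS7 cells overexpressing human LULL1; score merges per-feature 667 nm fluorescence with signal-to-noise.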 To be noted: hLULL1 lysate binding, 635 nm fluorescence, higher = more signal.
Experiment [6] in a line: E. coli growth modulation, two-sided OD650, primary screen, E. coli filamentation project, strain DRC41, 24 h (AID 1093).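 Further: MC1000 strain lacking acrAB efflux and sulA so SOS filamentation is blocked; test concentration not given here.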 To be noted: OD650, 24 h, higher = more signal, called active from +8 up or from −8 down.
Experiment [7] in a line: small-molecule microarray binders of probe aLefty2, primary screen, biochemical, biotinylated probe, 635/667 nm fluorescence (AID 1094).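 Further: score merges spot fluorescence near 667 nm with spot signal-to-noise ratio.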 The note with it: higher = more signal.
The test system of experiment [8] is Noggin (protein binding on small-molecule microarray). As to the kind of experiment: Noggin binders on small-molecule microarray, primary screen, biochemical, 635/667 nm fluorescence (AID 1095).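 Further: score merges 667 nm feature fluorescence with signal to noise over triplicate slides.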 To be noted: 635 nm fluorescence, higher = more signal.
Experiment [9] concerns the target Neurogenic locus notch homolog protein 3 (Homo sapiens) (UniProt Q9UM47). As to the kind of experiment: NOTCH3 binders on small-molecule microarray, primary screen, biochemical, 635/667 nm fluorescence (AID 1096). The note with it: NOTCH3 binding, 635 nm fluorescence, higher = more signal.
Experiment [10] is described as follows: small-molecule microarray binders of probe aEGFR, primary screen, biochemical, biotinylated probe, 635/667 nm fluorescence (AID 1097).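 Further: probe is a biotinylated anti-EGFR antibody binding compounds printed on slides; score combines fluorescence near 667 nm and signal to noise of each spot.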 To be noted: higher = more signal.
The subject of experiment [11] is Plasmodium falciparum Sir2 (PF13_0152, Sir2A). As to the kind of experiment: pfSir2 binders on small-molecule microarrays, primary screen, biochemical, small-molecule microarray, 635 nm fluorescence (AID 1098).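 Further: score merges spot fluorescence intensity with its signal-to-noise ratio.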 The note with it: small-molecule microarray binding, fluorescence 635 nm; higher = more signal.
A short description of experiment [12]: small-molecule microarray binders of probe aDKK1, primary screen, biochemical, biotinylated probe, 635/667 nm fluorescence (AID 1099).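 Further: score merges 667nm spot fluorescence with signal to noise across triplicate slides; reference of the scale not given here.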 The note with it: higher = more signal.
Experiment [13] is described as follows: small-molecule microarray binders of probe aCHRDL2, primary screen, biochemical, biotinylated probe, 635/667 nm fluorescence (AID 1100). To be noted: higher = more signal.
The nature of experiment [14]: splicing luciferase reporter signal modulators, primary screen, spliceosome inhibition project, cell-based, HEK293, splice +/- reporter (AID 1101).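 Further: HEK293 cells carrying a splicing-competent luciferase reporter gene; test concentration not given here.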 The note with it: luminescence, 24 h, higher = more signal, called active from +8 up or from −8 down. A general note: Reporter assays use an easily measured gene product as a stand-in for the process of interest.
For experiment [15], the target named is Fibroblast growth factor 10 (Homo sapiens) (UniProt O15520). Briefly: FGF10 binders on small-molecule microarrays, primary screen, biochemical, small-molecule microarray, 635 nm fluorescence (AID 1102). To be noted: FGF10 binding, fluorescence 635 nm, higher = more signal.
Experiment [16] deals with glycogen synthase kinase-3 (GSK3A per assay name; protocol says GSK3B). Briefly: GSK3 binders on small-molecule microarrays, primary screen, biochemical, small-molecule microarray, 635 nm fluorescence, GSK3A (AID 1103). Further: the record names both GSK3A and GSK3B. To be noted: small-molecule microarray binding, fluorescence 635 nm; higher = more signal.
Experiment [17] deals with Epidermal growth factor receptor (Homo sapiens) (UniProt P00533). As to the kind of experiment: EGFR binders on small-molecule microarrays, primary screen, biochemical, small-molecule microarray, 635 nm fluorescence (AID 1104).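 Further: score merges 667 nm emission intensity with spot signal to noise over triplicate slides.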 The note with it: EGFR binding, higher = more signal.
Experiment [18] addresses Follistatin-related protein 3 (Homo sapiens) (UniProt O95633). Briefly: FSTL3 binders on small-molecule microarrays, primary screen, biochemical, small-molecule microarray, 635 nm fluorescence (AID 1105).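 Further: score merges emission near 667 nm and signal to noise per printed spot across three slides.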 The note with it: FSTL3 binding, higher = more signal.
Experiment [19] has as its target Dickkopf-related protein 1 (Homo sapiens) (UniProt O94907). As to the kind of experiment: DKK1 binders on small-molecule microarrays, primary screen, biochemical, small-molecule microarray, 635 nm fluorescence scan (AID 1106).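 Further: score merges emission near 667 nm with signal to noise over three replicate slides.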 The note with it: DKK1 binding, higher = more signal.
The test system of experiment [20] is Inhibin beta A chain (activin A). Briefly: INHBA (activin A) binders on microarrays, primary screen, biochemical, small-molecule microarray, 635 nm fluorescence scan (AID 1107).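 Further: mouse activin A protein probed at 4.33 µg/mL on printed slides; score merges bound-protein fluorescence near 667 nm with spot signal-to-noise.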 The note with it: small-molecule microarray binding, higher = more signal.

Dickkopf-related protein 1 (Homo sapiens), sequence (O94907 whole entry, looked up): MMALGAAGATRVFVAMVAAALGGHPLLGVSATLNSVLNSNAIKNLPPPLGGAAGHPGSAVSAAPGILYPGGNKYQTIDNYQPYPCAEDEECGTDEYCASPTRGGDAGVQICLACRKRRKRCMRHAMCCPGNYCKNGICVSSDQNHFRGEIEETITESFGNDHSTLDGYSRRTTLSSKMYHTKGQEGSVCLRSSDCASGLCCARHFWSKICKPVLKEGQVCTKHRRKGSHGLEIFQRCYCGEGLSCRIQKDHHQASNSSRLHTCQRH
Neurogenic locus notch homolog protein 3 (Homo sapiens), sequence (Q9UM47 whole entry, looked up): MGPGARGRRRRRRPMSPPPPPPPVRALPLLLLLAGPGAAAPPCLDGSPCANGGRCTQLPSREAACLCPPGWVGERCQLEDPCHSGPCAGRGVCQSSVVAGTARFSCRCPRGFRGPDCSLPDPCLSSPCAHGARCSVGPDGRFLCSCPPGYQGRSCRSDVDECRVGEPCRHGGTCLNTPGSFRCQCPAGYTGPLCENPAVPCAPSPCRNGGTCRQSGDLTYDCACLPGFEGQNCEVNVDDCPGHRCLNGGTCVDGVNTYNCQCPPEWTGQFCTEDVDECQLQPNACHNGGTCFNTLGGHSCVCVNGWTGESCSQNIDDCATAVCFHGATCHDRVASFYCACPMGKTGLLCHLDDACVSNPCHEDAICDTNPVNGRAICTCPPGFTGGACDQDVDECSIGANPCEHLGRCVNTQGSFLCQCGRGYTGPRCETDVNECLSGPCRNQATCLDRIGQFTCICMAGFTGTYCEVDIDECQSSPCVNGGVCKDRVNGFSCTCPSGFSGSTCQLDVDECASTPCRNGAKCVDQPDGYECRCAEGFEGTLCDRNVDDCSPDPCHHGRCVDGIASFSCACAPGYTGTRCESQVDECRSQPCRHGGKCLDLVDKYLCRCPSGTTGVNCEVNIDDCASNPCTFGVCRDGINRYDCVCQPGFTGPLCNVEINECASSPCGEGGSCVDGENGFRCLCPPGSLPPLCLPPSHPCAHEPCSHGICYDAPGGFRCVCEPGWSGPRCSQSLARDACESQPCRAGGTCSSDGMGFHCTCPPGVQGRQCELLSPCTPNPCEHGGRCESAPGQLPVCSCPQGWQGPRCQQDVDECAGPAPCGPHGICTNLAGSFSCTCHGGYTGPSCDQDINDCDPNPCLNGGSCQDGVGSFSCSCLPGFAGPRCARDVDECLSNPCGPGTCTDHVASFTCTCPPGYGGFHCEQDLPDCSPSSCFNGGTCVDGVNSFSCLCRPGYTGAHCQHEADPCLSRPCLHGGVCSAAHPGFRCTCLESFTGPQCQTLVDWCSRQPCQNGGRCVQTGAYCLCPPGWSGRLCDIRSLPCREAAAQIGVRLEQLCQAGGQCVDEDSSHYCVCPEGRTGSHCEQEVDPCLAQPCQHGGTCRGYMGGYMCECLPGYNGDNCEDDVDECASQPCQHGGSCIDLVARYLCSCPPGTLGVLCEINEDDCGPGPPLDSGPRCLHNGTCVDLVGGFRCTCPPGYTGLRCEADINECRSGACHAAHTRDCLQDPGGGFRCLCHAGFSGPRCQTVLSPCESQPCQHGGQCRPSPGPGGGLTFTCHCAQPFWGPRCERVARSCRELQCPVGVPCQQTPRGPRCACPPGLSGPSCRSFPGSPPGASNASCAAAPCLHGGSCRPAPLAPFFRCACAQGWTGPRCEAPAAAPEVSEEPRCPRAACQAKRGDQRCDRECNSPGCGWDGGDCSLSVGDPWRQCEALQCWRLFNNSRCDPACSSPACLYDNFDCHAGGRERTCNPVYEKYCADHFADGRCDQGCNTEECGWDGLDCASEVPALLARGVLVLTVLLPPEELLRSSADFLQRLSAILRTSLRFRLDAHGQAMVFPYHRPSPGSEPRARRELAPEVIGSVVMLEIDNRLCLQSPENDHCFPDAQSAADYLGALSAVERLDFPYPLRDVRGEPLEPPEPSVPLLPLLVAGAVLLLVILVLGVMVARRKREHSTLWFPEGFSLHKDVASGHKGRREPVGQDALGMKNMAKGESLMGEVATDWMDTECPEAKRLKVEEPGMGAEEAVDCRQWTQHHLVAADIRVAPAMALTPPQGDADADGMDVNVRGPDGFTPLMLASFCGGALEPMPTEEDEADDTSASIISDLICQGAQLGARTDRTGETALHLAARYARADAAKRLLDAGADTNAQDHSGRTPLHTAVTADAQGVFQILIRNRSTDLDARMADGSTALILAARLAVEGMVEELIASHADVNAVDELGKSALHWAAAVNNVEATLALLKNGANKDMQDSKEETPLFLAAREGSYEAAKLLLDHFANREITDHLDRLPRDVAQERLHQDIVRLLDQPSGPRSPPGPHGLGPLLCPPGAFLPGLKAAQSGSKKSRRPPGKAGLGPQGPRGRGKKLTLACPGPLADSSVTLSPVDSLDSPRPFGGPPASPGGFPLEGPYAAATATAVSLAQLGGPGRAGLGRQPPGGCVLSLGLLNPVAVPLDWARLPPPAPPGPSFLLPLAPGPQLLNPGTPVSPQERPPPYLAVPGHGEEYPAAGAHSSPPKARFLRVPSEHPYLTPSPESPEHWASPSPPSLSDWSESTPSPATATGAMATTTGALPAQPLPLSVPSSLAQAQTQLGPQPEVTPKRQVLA
Follistatin-related protein 3 (Homo sapiens), sequence (O95633 whole entry, looked up): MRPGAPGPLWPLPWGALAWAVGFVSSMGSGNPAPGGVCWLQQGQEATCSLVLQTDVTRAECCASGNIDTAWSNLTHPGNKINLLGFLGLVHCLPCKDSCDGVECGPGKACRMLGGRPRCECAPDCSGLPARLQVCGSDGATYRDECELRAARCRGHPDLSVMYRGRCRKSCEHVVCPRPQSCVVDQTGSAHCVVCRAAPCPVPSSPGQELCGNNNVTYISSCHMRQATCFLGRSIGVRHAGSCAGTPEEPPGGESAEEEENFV
Torsin-1A-interacting protein 2 (Homo sapiens), sequence (Q8NFQ8 whole entry, looked up): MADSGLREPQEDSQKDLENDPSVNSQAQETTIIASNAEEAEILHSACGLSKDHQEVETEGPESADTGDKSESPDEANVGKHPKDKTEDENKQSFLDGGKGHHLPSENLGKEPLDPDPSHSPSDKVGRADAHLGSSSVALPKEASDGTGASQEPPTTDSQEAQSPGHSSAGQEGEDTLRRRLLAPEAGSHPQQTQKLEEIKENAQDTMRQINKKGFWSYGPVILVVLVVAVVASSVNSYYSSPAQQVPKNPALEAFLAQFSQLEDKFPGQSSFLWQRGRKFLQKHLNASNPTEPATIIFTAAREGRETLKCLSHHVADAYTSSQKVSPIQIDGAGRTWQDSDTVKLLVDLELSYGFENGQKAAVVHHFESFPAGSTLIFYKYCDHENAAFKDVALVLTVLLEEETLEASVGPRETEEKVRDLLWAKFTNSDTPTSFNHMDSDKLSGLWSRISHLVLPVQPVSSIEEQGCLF
Fibroblast growth factor 10 (Homo sapiens), sequence (O15520 whole entry, looked up): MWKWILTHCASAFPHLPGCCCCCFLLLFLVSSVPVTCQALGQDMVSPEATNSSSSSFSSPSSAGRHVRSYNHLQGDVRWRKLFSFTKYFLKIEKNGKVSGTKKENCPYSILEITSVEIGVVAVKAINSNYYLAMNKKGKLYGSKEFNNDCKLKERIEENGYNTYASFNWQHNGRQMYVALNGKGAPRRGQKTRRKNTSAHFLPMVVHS
Epidermal growth factor receptor (Homo sapiens), sequence (P00533 whole entry, looked up): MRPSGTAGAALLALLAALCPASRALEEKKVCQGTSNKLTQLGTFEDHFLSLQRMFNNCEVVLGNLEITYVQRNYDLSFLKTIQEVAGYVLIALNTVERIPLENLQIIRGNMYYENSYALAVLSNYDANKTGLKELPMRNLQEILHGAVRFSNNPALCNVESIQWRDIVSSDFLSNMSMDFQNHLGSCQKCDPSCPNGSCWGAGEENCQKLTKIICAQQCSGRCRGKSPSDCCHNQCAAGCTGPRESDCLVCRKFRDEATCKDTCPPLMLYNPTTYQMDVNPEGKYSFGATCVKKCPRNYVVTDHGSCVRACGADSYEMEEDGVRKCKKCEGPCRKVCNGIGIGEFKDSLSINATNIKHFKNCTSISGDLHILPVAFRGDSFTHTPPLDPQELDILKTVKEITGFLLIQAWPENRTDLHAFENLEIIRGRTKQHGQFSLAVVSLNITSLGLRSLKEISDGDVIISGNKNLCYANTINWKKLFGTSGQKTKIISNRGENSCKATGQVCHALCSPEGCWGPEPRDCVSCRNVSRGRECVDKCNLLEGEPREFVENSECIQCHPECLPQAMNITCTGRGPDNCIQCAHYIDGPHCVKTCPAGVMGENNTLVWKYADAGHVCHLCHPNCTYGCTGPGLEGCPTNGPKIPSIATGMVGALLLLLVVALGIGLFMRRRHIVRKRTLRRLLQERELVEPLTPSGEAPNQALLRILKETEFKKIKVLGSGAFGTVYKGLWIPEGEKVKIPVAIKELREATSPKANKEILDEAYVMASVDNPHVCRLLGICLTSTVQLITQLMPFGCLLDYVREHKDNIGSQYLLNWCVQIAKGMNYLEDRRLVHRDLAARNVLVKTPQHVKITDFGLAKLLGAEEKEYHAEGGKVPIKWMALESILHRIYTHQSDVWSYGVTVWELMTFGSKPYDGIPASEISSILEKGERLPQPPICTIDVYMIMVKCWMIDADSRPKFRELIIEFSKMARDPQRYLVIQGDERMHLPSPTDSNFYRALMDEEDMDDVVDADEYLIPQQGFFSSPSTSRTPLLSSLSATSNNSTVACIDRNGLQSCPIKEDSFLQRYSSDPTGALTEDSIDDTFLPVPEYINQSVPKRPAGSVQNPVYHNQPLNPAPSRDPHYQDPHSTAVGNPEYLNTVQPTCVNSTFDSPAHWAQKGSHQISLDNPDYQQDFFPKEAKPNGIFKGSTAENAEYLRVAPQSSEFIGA

As for `CCOC(=O)NN=C1C[C@@H](O)[C@@H](O)[C@@H]2[C@@H]3C(=O)N([C@@H](C)c4ccccc4)C(=O)[C@@H]3CC[C@@H]12`, the composite z-score in experiment [1] is 1.46; in [5] it was -0.0284; in [7], -0.113; in [8], 0.797; in [9], 0.954; in [10], 0.143. Moreover, the composite z-score is 0.799 in [11]; -0.315 in experiment [12]; -0.677 in experiment [13]; 0.725 in [15]; 1.12 in [16]; 1.09 in experiment [17]. Besides, the composite z-score in experiment [18] is 1.34; in [19] it was 0.867; in [20], 1.43. Also, the z-score in [2] is -0.707 (inactive); in [3] it was 0.159 (inactive); in [4], -0.231 (inactive); in [6], 0.667 (inactive); in [14] it was 1.31 (inactive).
As for `O=C1CCCC=C1C(O)CCCCBr` (stereo not given), the composite z-score in experiment [1] is -0.25; in experiment [5], 1.7; in experiment [7] it was 0.263; in [8], 1.03; in experiment [9] it was 0.474; in experiment [10] it was -0.0742. In addition, the composite z-score in experiment [11] was 1.09; in [12], 0.763; in experiment [13] it was 0.653; in [15] it was 0.404; in experiment [16], -0.115; in [17], 0.0038. Besides, the composite z-score in experiment [18] worked out at 1.18; in experiment [19], 0.945; in [20], 1.26. Further, the z-score in experiment [2] is -3.03 (inactive); in experiment [3], -20.8 (active); in experiment [4], -1.04 (inactive); in [6] it was 0.518 (inactive); in [14] it was -0.793 (inactive).
`CCOC(=O)[C@H](Cc1ccccc1)NC(=O)CCC1CC(OC(=O)NCc2cccc3ccccc23)CC2(CCCC(COC(=O)NCc3ccccc3)O2)O1` (stereo not given in full): the composite z-score is 1.04 in experiment [1]; 0.728 in [5]; -0.0931 in experiment [7]; 0.547 in experiment [8]; 0.955 in [9]; -0.142 in experiment [10]. The composite z-score in experiment [11] is 0.388; in experiment [12], -0.208; in experiment [13], -0.285; in experiment [15] it was 0.286; in experiment [16] it was -0.231; in experiment [17] it was 0.173. In addition, the composite z-score is 0.689 in experiment [18], 0.223 in experiment [19] and 0.103 in experiment [20]. In addition, the z-score in experiment [2] is -2.28 (inactive); in experiment [3], -2.51 (inactive); in experiment [4], -0.414 (inactive); in [6] it was -1.42 (inactive); in experiment [14], -2.41 (inactive).
In the case of `CO[C@H]1COC(=O)[C@@H](C)COC(=O)[C@H](COCc2ccccc2)NC(=O)CC=C[C@H]1C`, the composite z-score in experiment [1] was 0.409; in [5], -1.28; in [7], -0.128; in experiment [8] it was 0.98; in [9] it was -0.944; in experiment [10] it was -0.196. Further, the composite z-score was 0.641 in experiment [11]; -0.492 in experiment [12]; -0.828 in experiment [13]; 0.121 in experiment [15]; -0.523 in [16]; 0.039 in experiment [17]. For the same compound, the composite z-score in experiment [18] is 0.678; in experiment [19], 0.705; in [20], 2.01. Further, the z-score in experiment [2] is 0.0827 (inactive); in [3], -0.704 (inactive); in experiment [4], 0.007 (inactive); in experiment [6] it was 0.456 (inactive); in experiment [14] it was 0.104 (inactive).
On to `CC(=O)OC[C@H]1O[C@@H](ON=C(C)CCN2CCCc3nc(C)c(C)cc32)[C@H](OC(C)=O)[C@@H](OC(C)=O)[C@@H]1OC(C)=O`, for which the composite z-score in experiment [1] is 1.55; in experiment [5] it was 0.993; in [7], -0.136; in experiment [8], 0.952; in experiment [9] it was 1.11; in experiment [10], 0.0781. The composite z-score in experiment [11] is 0.541; in experiment [12], -0.132; in experiment [13], -0.638; in experiment [15], 1.03; in experiment [16] it was 1.29; in experiment [17], 0.804. Besides, the figures for the composite z-score in [18], in [19] and in experiment [20] were 1.26, 0.855 and -0.263, respectively. Besides, the z-score in experiment [2] was 0.215 (inactive); in experiment [3], 0.0313 (inactive); in [4], 0.427 (inactive); in [6], -0.722 (inactive); in [14], -0.548 (inactive).
